KB-V1 MDR tox: kills drug-selected multidrug resistant KB-V1 cells; hit rate 3.4% among 400,000; KB-V1 MDR cells viability, CellTiter-Glo, 72 h; Potency, µM (titrated, usually from 46.1 µM), usual class: cytotoxic; further: potency means the concentration at half of the fitted maximal effect; on the % scale 0 is the no-effect control and ±100 the full control effect; nearly all actives have a fitted effect of over 60% in size
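Cytotoxicity toward P-gp-expressing KB-V1 cells was determined as loss of CellTiter-Glo luminescence after 72 h at 37 degrees C. Compounds were tested in quantitative HTS format across a concentration range, with curves fitted to normalized data.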
D3 antag: blocks the human D3 dopamine receptor | hit rate 2.5% among 360,000 | D3R cells, DiscoveRx beta-arrestin luminescence, antagonist mode; active compounds read low | max response, negative = inhibition, %; in the data active means max response below about -50%; inconclusive means no clear call, values can overlap the other calls; further: on the % scale 0 is the no-effect control and ±100 the full control effect
Target sequence (P35462 whole entry, looked up): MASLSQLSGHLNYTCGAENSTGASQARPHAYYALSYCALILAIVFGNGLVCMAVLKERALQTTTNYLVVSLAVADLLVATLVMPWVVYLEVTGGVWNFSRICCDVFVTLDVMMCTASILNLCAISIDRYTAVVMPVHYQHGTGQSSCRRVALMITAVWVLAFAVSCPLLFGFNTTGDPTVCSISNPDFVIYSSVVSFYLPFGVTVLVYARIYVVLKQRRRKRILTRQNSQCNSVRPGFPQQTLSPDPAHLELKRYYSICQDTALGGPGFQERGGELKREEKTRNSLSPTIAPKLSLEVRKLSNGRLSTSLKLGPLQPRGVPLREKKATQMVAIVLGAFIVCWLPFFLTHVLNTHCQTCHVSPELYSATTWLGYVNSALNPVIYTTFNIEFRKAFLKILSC
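Cells expressing the human receptor were seeded at 1500 cells/well, incubated overnight at 37 degrees C in 5% CO2, then exposed to library compounds with dopamine controls for 90 minutes at 37 degrees C before luminescent detection.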
DRD3 agonist: agonists of human D3 dopamine receptor. P35462. D3R DiscoveRx beta-arrestin cells, luminescence, 90 min. max activation, %. hit rate 0.58% among 410,000; in the data active means max activation above about 30%; further: 0% is about no effect
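Agonist-mode cell screen: cells plated at 1500/well and incubated overnight at 37 °C, then exposed to library compounds for 90 min at 37 °C. Detection reagent was added for 30–60 min at room temperature, and luminescence was read.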
MCF10A rereplic: induces DNA re-replication in MCF 10a normal breast cells; hit rate 2.9% among 350,000; MCF 10A DNA re-replication, Hoechst nuclear intensity, 48 h; Potency, µM (highest dose often 46.1 µM), without a hit: top-dose activity, positive = re-replication, usual class: activators; further: potency means the concentration at half of the fitted maximal effect; % of control where 0% means no effect; nearly all actives have a fitted effect of over 50% in size
KB-3-1 tox: kills parental KB-3-1 adenocarcinoma cells | hit rate 1.4% among 400,000 | KB-3-1 viability, CellTiter-Glo ATP luminescence, 72 h | Potency, µM (top dose mostly 46.1 µM), actives largely listed as cytotoxic | AID 1347075; further: potency means the concentration at half of the fitted maximal effect; on the % scale 0 is the no-effect control and ±100 the full control effect; nearly all actives have a fitted effect of over 60% in size
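Cytotoxicity measured as CellTiter-Glo luminescence after 72 h at 37 C. Compound titrations were pinned onto drug-naive KB-3-1 parental adenocarcinoma cells grown in DMEM with 10% FBS, and normalized data fitted to concentration-response curves.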
SW480 rereplic: DNA re-replication induction in SW480 cells; SW480 DNA re-replication, Hoechst DNA content imaging, 48 h; Potency, µM (series often up to 46.1 µM), for inactives: at the highest dose re-replication activation, actives largely listed as activators; hit rate 1.8% among 340,000; AID 624297; further: potency means the concentration at half of the fitted maximal effect; % of control where 0% means no effect; nearly all actives have a fitted effect of over 55% in size
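Per well, 250 cells were exposed to pinned compound for 48 hr. Nuclear DNA was visualised with Hoechst (40 min, 37 C) and total object intensity recorded by fluorescence scanning.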
Starred values were filed as active, the others as inactive; i = inactive; ? = inconclusive; / = no result shown; ! = a repeat was not active. This is a sample that favours compounds with a hit; in the whole collection about 8.9% have one here. Unless noted, the call rests on the fitted dose curve; in most records, active means well fitted curve in the direction sought with a large enough effect; inconclusive means small, poorly fitted or top-dose-only effect, or another doubt; inactive means no such curve, though single readings can be large; an effect the other way counts as inactive or inconclusive.

SMILES	KB-V1 MDR tox	D3 antag	DRD3 agonist	MCF10A rereplic	KB-3-1 tox	SW480 rereplic
COC(=O)c1sc(NC(=O)C(C)C)c(C(=O)OC)c1C	i	-27	-2	2%	i	-3%
COc1ccc(NCc2ccc3c(c2)OCO3)cc1Cl	i	-18	-15	2%	i	2%
Clc1ccc(CN=C2Nc3ccccc3CS2)cc1	?	-25	3	?	i	11%
Cc1ccc(Nc2ncnc3c2cnn3-c2ccccc2)c(C)c1	?	/	9	/	i	/
Cc1ccc([N+](=O)[O-])cc1S(=O)(=O)N1CCn2cccc2C1c1ccccc1F (stereo not drawn)	i	/	-5	/	i	/
COc1ccc(C2C(=O)N(C3CCC(C)CC3)CC(=O)N2CCC2=CCCCC2)cc1OC (stereo not drawn)	/	/	0	/	/	/
COc1ccc(-c2nc(S(=O)(=O)c3ccc(Cl)cc3)c(NCc3ccccc3)o2)cc1	i	/	-16	/	i	/
O=C(Nc1cccc([S+](=O)([O-])Nc2ccccc2F)c1)c1ccccc1	i	/	/	/	i	/
CCC(=O)N(CCc1ccccc1)Cc1cc2cc3c(cc2[nH]c1=O)OCO3	?	9	-6	-1%	i	?
O=C(NC(c1ccccc1)c1ccccc1)C1(c2cccs2)CCOCC1	5.2µM*	22	10	0%	i	0%
CCN(CC)C(=O)C1CCN(S(=O)(=O)c2ccc(-n3cnnn3)cc2)CC1	?	0	1	-28%	i	-80%
c1ccc(CNCC2COc3ccccc3O2)cc1 (stereo not drawn)	i	0	19	-1%	i	2%
CCCCCC(O)C=CC1C(O)CC(O)C1CC=CCCCC(=O)O (stereo not drawn)	i	37	7	/	i	/
CC(C)N(C(=O)N1CCN(c2ccnc3cc(Cl)ccc23)CC1)C(C)C	?	63	19	16µM*	i	10%
C[C@H](O)[C@@H]1CN2CCc3c([nH]c4ccccc34)[C@@H]2C[C@@H]1N(C)C(=O)NC1CCCCC1	i	-58*	-15	/	i	/
NC(=O)CSc1ncc2c(n1)-c1ccccc1N(Cc1ccc(Cl)cc1)S2(=O)=O	i	/	5	/	i	/
COc1ccc(C)cc1Nc1c2c(nc3ccccc13)CCC2	2.9µM*	?	-17	1.6µM*	0.65µM*	2.9µM*
CCN(CC)CCCNC(=O)Cn1ncn2cccc2c1=O	i	-73*	-8	0%	i	0%
Cc1cccc(-c2cc3nc4c(c(N5CCOCC5)n3n2)CCCC4)c1	?	17	11	1%	i	0%
Cc1ccc2nc(-c3ccc(NC(=O)COc4ccc(Cl)c(C)c4)cc3)sc2c1	/	/	61*	/	/	/
COc1cccc(/C=N/NC(=O)NC23CC4CC(CC(C4)C2)C3)c1O	?	-62*	-16	29%	?	7%
Cn1c(=O)c2c(-c3ccccc3Cl)n(-c3cc(Cl)ccc3O)cc2n(C)c1=O	i	/	-7	/	i	/
CCN=C1S/C(=C\c2ccc(O)c(OCC)c2)C(=O)N1CC	18µM*	7	5	?	i	?
O/N=C(/CBr)c1ccc2ccccc2c1	i	/	/	/	i	/
C/C(=N\NC(=O)C1CCCN(S(=O)(=O)c2ccccc2)C1)c1ccccn1 (stereo not drawn)	?	-90*	-10	?	?	5%
SMILES	KB-V1 MDR tox	D3 antag	DRD3 agonist	MCF10A rereplic	KB-3-1 tox	SW480 rereplic
CC(=O)Nc1ccc(-c2nnc(SCC(=O)c3ccc4c(c3)Cc3ccccc3-4)n2C)cc1	i	-5	7	?	i	1%
Cc1ccc(C)c(N2CCN(C(=O)CCNC(=O)Cn3ccc4ccccc4c3=O)CC2)c1	6.5µM*	-25	-3	-1%	i	-5%
O=C(NC(=S)N1CCOCC1)c1cn(-c2ccccc2)nc1-c1ccc(F)cc1	21µM*	33	-9	9%	i	10%
COc1cc(C)c(CN2CCN(CC(=O)Nc3ccccc3C(=O)NC3CC3)CC2)cc1OC	i	-21	-3	3%	i	-19%
CN(CCNC(=O)CCCOc1cc(=O)n(C)c2ccccc12)Cc1ccccc1	i	-93*	-16	?	i	0%
Cc1ccc(C(NC(=O)NC(C)c2ccccc2)C(Cl)(Cl)Cl)cc1F (stereo not drawn)	21µM*	70	18	15µM*	?	?
CN(C)S(=O)(=O)c1cccc(NC(=O)CSc2nc3c(cc2C#N)C(=O)CC(C)(C)C3)c1	16µM*	13	2	15µM*	21µM*	16µM*
O=C(N/N=C/c1ccccn1)c1ccc(N/N=C/c2ccccn2)cc1	i	19	10	5%	i	-5%
COC(=O)c1ccccc1NC(=O)CN1CCC(n2nnc3cc(C(F)(F)F)ccc32)CC1	4.1µM*	-2	-3	?	?	1%
CCN(CC)CCCNC(=O)c1cnc(SC)nc1-c1ccccc1	i	/	-10	/	i	/
c1ccc(CN(CC2=NCCN2)c2ccccc2)cc1	i	-18	0	9%	i	0.23µM*!
Cn1c(=O)c2c(nc(N3CCCC3)n2CC(O)CO)n(C)c1=O (stereo not drawn)	i	0	-3	5%	i	0%
COc1ccc(C2/C(=C(/O)c3ccc(Cl)cc3)C(=O)C(=O)N2CCN2CCOCC2)c(OC)c1 (stereo not drawn)	?	0	1	-2%	i	-8%
COc1ccc(C(=O)N/N=C/c2sc3ccccc3c2O)cc1	?	-51*	-17	?	7.3µM*	5.2µM*
CCOc1ccccc1NC(=O)C(=O)NCCc1sc2nc(-c3ccc(OC)cc3)nn2c1C	/	/	16	/	/	/
CSCCC(NC(=O)c1ccc(Cl)c([N+](=O)[O-])c1)C(=O)N1CCN(C/C=C/c2ccccc2)CC1 (stereo not drawn)	i	-30	-32	18µM*	i	2%

Compound activity: PubChem BioAssay, National Center for Advancing Translational Sciences (NCATS)
